Measured values reported in PubChem BioAssay.
Results filed as inconclusive are left out. The source made the active and inactive calls. Unless noted, no stated cut-off is given here; in the data, active means percent of DMSO control GFP below about 86%; inactive means the rest, inconclusive results apart.

Columns and labels:
[1] = yeast TOR pathway RPL19A-GFP modulators, primary screen, cell-based, S. cerevisiae, multiplex flow cytometry (AID 1862);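 further: lower values mimic rapamycin by blocking the RPL19A rise seen in DMSO cells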; settings: S. cerevisiae RPL19A-GFP strain, flow cytometry fluorescence, 3 h; at 10 µM; stronger effect = lower value
[2] = modulators of MEP2-GFP levels in yeast, primary screen, S. cerevisiae, multiplex flow cytometry (AID 1867;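 active means GFP response, as percent of the DMSO control, above the screen-wide mean plus 3 SD, about 139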;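 further: median GFP channel fluorescence of barcode-gated MEP2-GFP cells measured by flow cytometry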); settings: S. cerevisiae MEP2-GFP strain, 3 h, at 10 µM, stronger effect = higher value, 100% means same as DMSO wells
[3] = modulators of CIT2-GFP expression in yeast, primary screen, S. cerevisiae, GFP fusion, multiplex flow cytometry (AID 1870;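 active means percent response above a set limit, the screen-wide mean plus 3 SD, cut at about 130% in these data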;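 further: barcoded CIT2-GFP strain pooled with four other GFP strains with rapamycin as positive control; median GFP fluorescence per well over plate mean of DMSO wells so 100% = DMSO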); settings: 3 h, at 10 µM, stronger effect = higher value
[4] = modulators of LAP4-GFP expression in yeast, primary screen, S. cerevisiae, multiplex flow cytometry (AID 1873;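 active means GFP signal, as percent of the solvent control, above the screen mean plus 3 SD, about 149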); settings: 3 h, at 10 µM, stronger effect = higher value
[5] = modulators of AGP1-GFP expression in yeast TOR pathway, primary screen, cell-based, multiplex flow cytometry, S. cerevisiae (AID 1887;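 active means GFP signal above the screen-wide mean plus 3 SD, that is over about 124.5% of the solvent control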;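 further: AGP1-GFP fusion strain of S. cerevisiae within a five-strain barcoded multiplex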); settings: 3 h, at 10 µM, stronger effect = higher value
[6] = inhibitors of CD8+ T cell-vesicle binding, pilot screen, LFA-1/ICAM-1 modulator project, MLPCN validation set, flow cytometry (AID 2523;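 active means response below a set limit, under 55% cells CD8-positive and vesicle-bound, and CD8 cells' 90th-percentile brightness under 279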;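 on vesicle binding response: mean PE anti-B7-1 fluorescence of CD8+ cells relative to row control; 100% = QL9-loaded vesicles with DMSO vehicle in the same plate row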); settings: 2C mouse CD8+ T cells, at 7 µM, stronger effect = lower value; double positive events: measured here: CD8+/vesicle+ event percentage
[7] = molecular target: Integrin beta-1 (Homo sapiens) + Integrin alpha-4 (Homo sapiens) (UniProt P13612+P05556); test: inhibition of HUTS-21 binding to VLA-4, pilot screen, VLA-4 allosteric modulator project, U937 cells, HUTS-21 mAb, flow cytometry, validation set (AID 2674;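 active means inhibition above 50%, about 3 SD of the validation set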;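 further: antibody binding induced by the VLA-4 ligand LDV present at three times its Kd; 0% = LDV ligand with antibody and no compound and 100% = antibody without LDV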); settings: HUTS-21 LIBS mAb binding, at 6.7 µM, stronger effect = higher value, binding induced by LDV ligand
Chain of Integrin beta-1 (Homo sapiens) + Integrin alpha-4 (Homo sapiens) (P05556 whole entry, looked up): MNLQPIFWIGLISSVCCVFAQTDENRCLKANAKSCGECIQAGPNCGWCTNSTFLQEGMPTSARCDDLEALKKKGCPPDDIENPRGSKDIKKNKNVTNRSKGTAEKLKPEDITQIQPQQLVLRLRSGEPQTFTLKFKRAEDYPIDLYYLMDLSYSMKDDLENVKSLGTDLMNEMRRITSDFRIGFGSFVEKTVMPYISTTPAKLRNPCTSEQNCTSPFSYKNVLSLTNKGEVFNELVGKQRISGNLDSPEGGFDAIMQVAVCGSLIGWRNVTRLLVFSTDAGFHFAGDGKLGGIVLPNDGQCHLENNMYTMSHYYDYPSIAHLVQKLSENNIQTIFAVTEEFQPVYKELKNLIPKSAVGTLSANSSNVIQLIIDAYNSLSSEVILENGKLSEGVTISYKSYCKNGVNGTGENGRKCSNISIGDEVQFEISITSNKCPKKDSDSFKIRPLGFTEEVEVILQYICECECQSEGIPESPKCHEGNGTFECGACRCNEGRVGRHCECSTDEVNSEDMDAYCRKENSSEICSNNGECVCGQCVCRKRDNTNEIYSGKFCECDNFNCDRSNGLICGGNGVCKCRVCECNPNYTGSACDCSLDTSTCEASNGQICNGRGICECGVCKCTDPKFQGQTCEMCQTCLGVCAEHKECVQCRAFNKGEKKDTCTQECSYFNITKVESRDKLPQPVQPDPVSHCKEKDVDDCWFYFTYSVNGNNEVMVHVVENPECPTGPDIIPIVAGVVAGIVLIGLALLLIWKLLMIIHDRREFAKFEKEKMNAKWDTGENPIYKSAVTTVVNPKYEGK
Chain of Integrin beta-1 (Homo sapiens) + Integrin alpha-4 (Homo sapiens) (P13612 whole entry, looked up): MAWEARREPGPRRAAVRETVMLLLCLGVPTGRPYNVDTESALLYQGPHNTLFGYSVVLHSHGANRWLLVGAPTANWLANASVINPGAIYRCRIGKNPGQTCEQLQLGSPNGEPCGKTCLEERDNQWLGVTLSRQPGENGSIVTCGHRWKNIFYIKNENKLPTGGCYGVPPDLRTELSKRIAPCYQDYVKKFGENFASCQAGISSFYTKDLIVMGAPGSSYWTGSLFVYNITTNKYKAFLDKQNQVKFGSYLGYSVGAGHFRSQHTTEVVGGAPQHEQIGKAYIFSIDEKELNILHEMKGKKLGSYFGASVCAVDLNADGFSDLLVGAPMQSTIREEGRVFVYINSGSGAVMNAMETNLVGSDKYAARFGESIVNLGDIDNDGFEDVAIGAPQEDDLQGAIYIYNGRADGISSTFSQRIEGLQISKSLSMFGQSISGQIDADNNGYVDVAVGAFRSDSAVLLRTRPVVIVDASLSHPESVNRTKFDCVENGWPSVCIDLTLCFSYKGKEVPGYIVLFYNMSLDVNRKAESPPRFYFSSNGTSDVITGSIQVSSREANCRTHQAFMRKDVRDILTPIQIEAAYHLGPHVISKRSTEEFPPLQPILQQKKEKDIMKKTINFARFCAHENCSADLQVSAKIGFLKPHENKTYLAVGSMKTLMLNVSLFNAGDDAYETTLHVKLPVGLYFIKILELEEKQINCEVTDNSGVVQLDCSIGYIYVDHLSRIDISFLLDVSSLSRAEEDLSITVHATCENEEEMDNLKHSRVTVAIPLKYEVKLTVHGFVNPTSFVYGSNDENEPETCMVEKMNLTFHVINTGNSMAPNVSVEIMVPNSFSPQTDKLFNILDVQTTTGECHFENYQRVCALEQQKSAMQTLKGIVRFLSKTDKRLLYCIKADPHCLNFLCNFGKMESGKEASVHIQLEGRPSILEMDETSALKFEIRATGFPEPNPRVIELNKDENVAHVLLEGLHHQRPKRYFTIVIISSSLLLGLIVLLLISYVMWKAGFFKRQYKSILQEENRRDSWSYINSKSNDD

[8] = superoxide lowering in aged yeast cells, pilot screen, validation compound set (AID 2706;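 active means superoxide response below 65% of plate, a cut near 3 SD across the whole screen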;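 further: yeast exposed to compound for one week at 30 degrees C before staining; 100% = mean of all compound wells on the same plate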); settings: S. cerevisiae aging, superoxide DHE fluorescence; at 10 µM; stronger effect = lower value
[9] = molecular target: Beta-adrenergic receptor kinase 1 (Homo sapiens) (UniProt P25098); test: GRK2 binders displacing RNA aptamer, biochemical, validation, human GRK2, bead flow cytometry (AID 488806;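 active means aptamer binding inhibition above 30%, about 3 SD of noise from non-fluorescent compounds; inactive means inhibition at or below 30%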); settings: bead-bound GRK2, FAM-aptamer displacement, at 10 µM, stronger effect = higher value
Chain of Beta-adrenergic receptor kinase 1 (Homo sapiens) (P25098 whole entry, looked up): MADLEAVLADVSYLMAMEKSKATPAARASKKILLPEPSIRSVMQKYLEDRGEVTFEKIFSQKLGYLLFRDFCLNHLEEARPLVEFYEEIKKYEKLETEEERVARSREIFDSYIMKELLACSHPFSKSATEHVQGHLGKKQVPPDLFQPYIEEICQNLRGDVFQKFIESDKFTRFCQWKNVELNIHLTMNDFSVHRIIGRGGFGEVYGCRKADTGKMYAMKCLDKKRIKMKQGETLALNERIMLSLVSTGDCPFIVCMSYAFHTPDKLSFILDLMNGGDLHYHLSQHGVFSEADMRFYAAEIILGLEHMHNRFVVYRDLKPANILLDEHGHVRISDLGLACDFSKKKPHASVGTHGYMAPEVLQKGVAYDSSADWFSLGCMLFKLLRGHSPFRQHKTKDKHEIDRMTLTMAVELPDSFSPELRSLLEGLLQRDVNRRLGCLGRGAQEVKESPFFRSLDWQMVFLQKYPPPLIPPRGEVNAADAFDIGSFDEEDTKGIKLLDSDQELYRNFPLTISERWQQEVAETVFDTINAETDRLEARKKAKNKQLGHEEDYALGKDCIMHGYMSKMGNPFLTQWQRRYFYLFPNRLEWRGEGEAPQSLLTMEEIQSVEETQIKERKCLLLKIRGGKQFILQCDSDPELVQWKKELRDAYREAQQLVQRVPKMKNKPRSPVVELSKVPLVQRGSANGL

[10] = molecular target: Beta-2 adrenergic receptor (Homo sapiens) (UniProt P07550); test: beta2AR agonists driving receptor internalization, pilot screen, cell-based, FAP fluorogen, flow cytometry, validation set (AID 504459;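 active means percent response above 42, roughly 3 SD of non-fluorescent test compounds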;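 further: agonist-driven loss of surface beta2AR via internalization measured by FAP dye flow cytometry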); settings: Am2.2-beta2AR cells, FAP surface receptor flow cytometry; at 10 µM; stronger effect = higher value
Chain of Beta-2 adrenergic receptor (Homo sapiens) (P07550 whole entry, looked up): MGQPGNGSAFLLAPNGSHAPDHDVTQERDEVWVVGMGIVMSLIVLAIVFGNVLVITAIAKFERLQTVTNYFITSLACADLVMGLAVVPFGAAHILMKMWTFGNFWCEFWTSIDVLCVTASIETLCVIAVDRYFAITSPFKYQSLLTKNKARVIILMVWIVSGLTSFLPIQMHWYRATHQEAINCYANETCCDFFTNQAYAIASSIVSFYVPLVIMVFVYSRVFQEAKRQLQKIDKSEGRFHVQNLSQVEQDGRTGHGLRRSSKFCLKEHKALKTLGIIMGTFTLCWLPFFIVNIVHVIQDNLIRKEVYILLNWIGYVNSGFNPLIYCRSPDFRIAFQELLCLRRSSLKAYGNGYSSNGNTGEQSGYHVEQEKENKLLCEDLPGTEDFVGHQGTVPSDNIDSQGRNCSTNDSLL

[11] = molecular target: AP-2 complex subunit beta (Homo sapiens) (UniProt P63010); test: inhibitors of arrestin peptide binding to AP2, pilot screen, biochemical, validation set, GST-AP2 beads, flow cytometry (AID 504541;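 active means inhibition above 54%, about 3 SD of non-fluorescent compounds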;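 further: AP2 carries R879A mutation and is captured from E. coli lysate; bead-bound FITC arrestin peptide fluorescence measuring arrestin peptide binding to AP2; 0% = DMSO wells and 100% = excess unlabeled arrestin peptide control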); settings: FITC arrestin peptide, at 10 µM, stronger effect = higher value, AP2 beta2 appendage fragment, R879A mutant
Chain of AP-2 complex subunit beta (Homo sapiens) (P63010 whole entry, looked up, the tested form may be a part, one chain of several): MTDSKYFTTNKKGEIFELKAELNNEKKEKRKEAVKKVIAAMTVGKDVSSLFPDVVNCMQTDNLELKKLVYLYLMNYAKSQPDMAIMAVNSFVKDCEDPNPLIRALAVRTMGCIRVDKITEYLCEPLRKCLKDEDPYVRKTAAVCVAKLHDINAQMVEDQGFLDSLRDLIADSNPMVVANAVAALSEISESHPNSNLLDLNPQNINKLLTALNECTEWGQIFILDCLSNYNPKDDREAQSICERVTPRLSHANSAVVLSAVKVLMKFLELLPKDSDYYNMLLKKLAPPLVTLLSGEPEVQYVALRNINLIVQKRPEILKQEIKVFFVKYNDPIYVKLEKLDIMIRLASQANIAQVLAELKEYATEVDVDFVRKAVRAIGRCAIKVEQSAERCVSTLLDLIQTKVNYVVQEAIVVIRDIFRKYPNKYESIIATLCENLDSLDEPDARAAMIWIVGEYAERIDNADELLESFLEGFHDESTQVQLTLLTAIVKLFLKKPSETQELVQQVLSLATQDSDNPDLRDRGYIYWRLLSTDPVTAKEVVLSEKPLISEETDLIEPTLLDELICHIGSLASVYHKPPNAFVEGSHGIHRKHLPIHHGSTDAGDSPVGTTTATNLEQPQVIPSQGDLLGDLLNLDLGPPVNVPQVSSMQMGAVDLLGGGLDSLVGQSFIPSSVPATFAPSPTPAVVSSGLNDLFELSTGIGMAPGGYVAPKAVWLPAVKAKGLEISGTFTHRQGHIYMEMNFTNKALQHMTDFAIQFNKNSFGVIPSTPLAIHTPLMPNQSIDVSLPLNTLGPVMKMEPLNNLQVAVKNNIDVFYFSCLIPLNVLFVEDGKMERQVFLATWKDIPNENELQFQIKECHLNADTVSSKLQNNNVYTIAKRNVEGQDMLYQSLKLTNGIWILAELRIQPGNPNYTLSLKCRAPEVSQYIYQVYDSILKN

[12] = yeast V-ATPase proton transport modulators, S. cerevisiae, pHLuorin, HTS validation (AID 504600; in the data active means response above about 15%;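 further: plate controls were DMSO for no effect and reference compound for full effect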); settings: S. cerevisiae pHLuorin cytosolic pH, at 10 µM, stronger effect = higher value
[13] = test system: anti-desmoglein-3 scFv antibody binding to human DSG3; test: inhibitors of anti-DSG3 scFv binding to DSG3, pilot screen, biochemical, validation compound set, bead-based, flow cytometry (AID 588368;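 active means binding below the plate cutoff, the plate median minus 3 SD, with a reading above zero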;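 further: signal is the median channel fluorescence of bead-bound GFP antibody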); settings: Protein G beads, DSG3-Fc, scFv-GFP binding, at 10 µM, stronger effect = lower value
[14] = inhibitors of fungal efflux pumps CDR1, CDR2, MDR1, pilot screen, validation compound set, multiplex, phenotypic (AID 588506;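 active means efflux inhibition above 0.42, the validation set average plus 4 SD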;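 further: Nile Red retained in cells so higher fluorescence means more efflux inhibition; 0 = negative control wells and 1 = enniatin B 25 µM full block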); settings: S. cerevisiae pump-expressing triplex, Nile Red efflux flow cytometry; at 10 µM; stronger effect = higher value; the pumps come from Candida albicans
[15] = molecular target: ATP-binding cassette sub-family B member 6 (Homo sapiens) (UniProt Q9NP58); test: ABCB6 transporter inhibitors, pilot screen, K562-ABCB6 cells, flow cytometry, validation set (AID 588550;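 active means inhibition above the screen-wide mean plus 3 SD, about 51%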;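 further: 0% = DMSO wells and 100% = benzethonium chloride 70 µM positive control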); settings: K562-ABCB6 porphyrin accumulation, 1 h, at 10 µM, stronger effect = higher value
Chain of ATP-binding cassette sub-family B member 6 (Homo sapiens) (Q9NP58 whole entry, looked up): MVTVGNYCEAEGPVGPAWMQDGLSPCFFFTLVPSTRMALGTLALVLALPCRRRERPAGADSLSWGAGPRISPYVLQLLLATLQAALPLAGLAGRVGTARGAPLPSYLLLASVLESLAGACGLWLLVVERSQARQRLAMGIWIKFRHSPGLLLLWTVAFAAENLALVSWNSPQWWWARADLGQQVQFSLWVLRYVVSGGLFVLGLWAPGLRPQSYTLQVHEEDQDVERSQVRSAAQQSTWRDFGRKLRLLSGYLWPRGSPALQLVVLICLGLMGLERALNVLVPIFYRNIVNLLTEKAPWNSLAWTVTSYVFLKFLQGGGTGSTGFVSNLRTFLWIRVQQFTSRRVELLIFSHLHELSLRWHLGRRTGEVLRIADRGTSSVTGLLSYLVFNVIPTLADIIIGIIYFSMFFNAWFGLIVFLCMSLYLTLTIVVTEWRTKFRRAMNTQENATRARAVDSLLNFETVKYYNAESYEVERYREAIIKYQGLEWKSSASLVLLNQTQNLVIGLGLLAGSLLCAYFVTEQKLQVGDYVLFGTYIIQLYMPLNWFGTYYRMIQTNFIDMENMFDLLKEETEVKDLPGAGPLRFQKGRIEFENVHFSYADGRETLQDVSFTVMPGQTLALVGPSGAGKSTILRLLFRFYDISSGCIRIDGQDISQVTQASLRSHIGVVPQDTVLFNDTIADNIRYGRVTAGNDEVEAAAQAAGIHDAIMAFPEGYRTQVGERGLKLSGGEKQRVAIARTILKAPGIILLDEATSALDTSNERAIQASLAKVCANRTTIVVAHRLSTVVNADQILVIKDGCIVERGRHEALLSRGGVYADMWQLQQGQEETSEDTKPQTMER

[16] = promoters of myeloid differentiation in arrested cells, primary screen, cell-based, GFP/MAC1 double positive, flow cytometry, validation set (AID 588685;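 active means differentiation response of at least 50%, scaled between solvent and reference control, from cells with both markers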;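 further: compound exposure lasts four days before antibody staining and flow analysis; 0% = DMSO wells and 100% = 5 µM fulvestrant positive control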); settings: ER-HoxA9 marrow cells, stronger effect = higher value, normalized: vehicle 0, fulvestrant 100

Row | SMILES | percent of DMSO control GFP [1] | GFP response vs DMSO [2] | percent response of DMSO control [3] | GFP response vs DMSO [4] | GFP response, % of DMSO [5] | double positive events [6] [%] | vesicle binding response [6] | inhibition [7] | superoxide response (% of plate) [8] | aptamer binding inhibition [9] | response [10] | inhibition [11] | response [12] | binding (% of control) [13] | efflux inhibition (fraction of control) [14] | inhibition [15] | differentiation response [16]
1 | COc1ccc2[nH]c(=O)c(CNC3CCCCC3)cc2c1 | 102% (inactive) | 103% (inactive) | 106% (inactive) | 98% (inactive) | 99.9% (inactive) | 63.6 | 244% (inactive) | 11% (inactive) | 106% (inactive) | 2% (inactive) | -1.53% (inactive) | -0.94% (inactive) | 1.21% (inactive) | 95.5% (inactive) | -0.01 (inactive) | -1% (inactive) | 0.24% (inactive)
2 | Cc1cc(C)c(NC(=O)NC(=O)C(Cl)(Cl)Cl)c(C)c1 | 103% (inactive) | 97.2% (inactive) | 101% (inactive) | 90.7% (inactive) | 94.2% (inactive) | 62.2 | 464% (inactive) | 13% (inactive) | 97.8% (inactive) | 4% (inactive) | -6.36% (inactive) | -8.2% (inactive) | 13.6% (inactive) | 96.9% (inactive) | -0.04 (inactive) | -19% (inactive) | 0.24% (inactive)
3 | CC(=O)N1c2ccccc2C(C)=CC1(C)C | 101% (inactive) | 107% (inactive) | 98.3% (inactive) | 104% (inactive) | 125% (inactive) | 64.4 | 199% (inactive) | -17.3% (inactive) | 112% (inactive) | 2% (inactive) | -23.5% (inactive) | -16.5% (inactive) | -0.45% (inactive) | 109% (inactive) | -0.04 (inactive) | 2% (inactive) | -1.05% (inactive)
4 | COc1ccc(S(=O)(=O)NCc2ccco2)c2ccccc12 | 100% (inactive) | 104% (inactive) | 88.2% (inactive) | 114% (inactive) | 87% (inactive) | 62.3 | 175% (inactive) | 7.76% (inactive) | 89.3% (inactive) | 3% (inactive) | -3.81% (inactive) | -4.99% (inactive) | 1.41% (inactive) | 96.3% (inactive) | -0.13 (inactive) | 7% (inactive) | 2.4% (inactive)
5 | Cc1ccccc1NC(=O)NCCc1c[nH]c2ccccc12 | 101% (inactive) | 107% (inactive) | 101% (inactive) | 89.4% (inactive) | 98.8% (inactive) | 60.8 | 12.4% (inactive) | 9.71% (inactive) | 96.6% (inactive) | 2% (inactive) | 9.05% (inactive) | 7.09% (inactive) | -3.03% (inactive) | 101% (inactive) | 0.07 (inactive) | 10% (inactive) | -1.88% (inactive)
6 | CC1=NN(C(=O)c2ccc(Br)cc2)C(O)(c2ccccc2)C1 (stereo not drawn) | 100% (inactive) | 96.6% (inactive) | 102% (inactive) | 109% (inactive) | 103% (inactive) | 64.3 | 165% (inactive) | 13.7% (inactive) | 86.9% (inactive) | 0% (inactive) | 5.99% (inactive) | -5.19% (inactive) | -3.1% (inactive) | 96.8% (inactive) | 0.36 (inactive) | -9% (inactive) | -4.57% (inactive)
7 | CC[C@H](C)C(=O)O[C@H]1C[C@@H](C)C=C2C=C[C@H](C)[C@H](CC[C@@H]3C[C@@H](O)CC(=O)O3)[C@H]21 | 107% (inactive) | 108% (inactive) | 103% (inactive) | 97% (inactive) | 95.8% (inactive) | 64.6 | 126% (inactive) | -5.11% (inactive) | 93.1% (inactive) | 2% (inactive) | 1.87% (inactive) | 49.7% (inactive) | -9.69% (inactive) | 109% (inactive) | 0.28 (inactive) | 0% (inactive) | -11.9% (inactive)
8 | CCC(C)NCCOCCOc1ccc(Cl)cc1Br (stereo not drawn) | 103% (inactive) | 102% (inactive) | 102% (inactive) | 100% (inactive) | 103% (inactive) | 61.4 | 142% (inactive) | 0.25% (inactive) | 98% (inactive) | -7% (inactive) | -3.72% (inactive) | 57.1% (active) | -10.6% (inactive) | 95.8% (inactive) | -0.16 (inactive) | -14% (inactive) | -4.57% (inactive)
9 | CSc1ccc(/C=N/N2CCN(Cc3ccc(C)cc3C)CC2)cc1 | 100% (inactive) | 99.7% (inactive) | 110% (inactive) | 97% (inactive) | 96.3% (inactive) | 61.9 | 118% (inactive) | -5.11% (inactive) | 97.2% (inactive) | -2% (inactive) | 6.9% (inactive) | 7.81% (inactive) | 4.06% (inactive) | 103% (inactive) | 0.22 (inactive) | 25% (inactive) | 11.5% (inactive)
